From PubChem
Sampled rows, rich in hits. Any-hit rate of the full collection: about 19%.
uPA surface inh: blocks generation of uPA at the cell surface | Potency, µM (series often up to 38.3 µM), without a hit: top-dose activity change, negative = inhibition, usual class: inhibitors | 330,000 tested, 0.31% active | cell surface uPA generation assay, qHTS; active = well fitted inhibition curve with a large enough effect; inconclusive = small, poorly fitted or top-dose-only effect; inactive = no such curve, though single readings can be large or run the other way; tested in mouse RAW 264.7 cells; note: potency is the fitted concentration of half-maximal effect; nearly all actives have a fitted effect of over 55% in size
DT40 TDP1 no CPT: qHTS for Inhibitors of human tyrosyl-DNA phosphodiesterase 1 (TDP1): qHTS in cells in absence of CPT; DT40 Tdp1-/- hTDP1 cells, no CPT, ATP luminescence, 48 h; Potency, µM (series often up to 46.2 µM), without a hit: top-dose activity change, negative = growth inhibition, usual class: inhibitors; 420,000 tested, 15% active; AID 686978, 2013; note: potency is the fitted concentration of half-maximal effect; nearly all actives have a fitted effect of over 55% in size
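Stably hTDP1-transfected Tdp1-null chicken DT40 cells were treated with library compounds minus camptothecin and grown for at least 48 hr at 37 °C, after which cellular ATP was quantified by luminescence.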
IL1B secr inh: inhibitors of inflammasome signaling (IL-1 beta secretion); AID 743279; 360,000 tested, 4.7% active; THP-1 LPS/ATP IL-1B secretion, AlphaLISA, 16 h; stronger effect = lower value; activity change, % at 57.5 µM; in the data active = activity change below about -50%; inconclusive = mostly about -30% to -49%
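Secreted IL-1B measured by AlphaLISA bead assay after 16 h compound exposure of THP-1 cells; compounds (final up to 57.5 uM) added 1 h before LPS (250 ng/mL) and ATP (1.25 mM) stimulation; lower signal means less secretion.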
TDP1 cell CPT: growth inhibition of DT40 Tdp1-/-;hTDP1 cells with camptothecin (screen for TDP1 inhibitors); chicken DT40 Tdp1-/-;hTDP1 cells + 20 nM CPT, ATP luminescence, 48 h; Potency, µM (top dose mostly 46.2 µM), inactives show at the top dose activity change, negative = growth inhibition, usual class: inhibitors; 420,000 tested, 12% active; AID 686979; note: potency is the fitted concentration of half-maximal effect; nearly all actives have a fitted effect of over 55% in size
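Cell growth measured by CellTiter-Glo luminescence after a minimum 48 h, 37 C compound exposure with 20 nM CPT in Tdp1-knockout DT40 cells stably expressing hTDP1, seeded 400/well; qHTS titration format.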
HT1080 IDH1KD tx: toxicity to HT-1080 IDH1 knockdown cells (counter line) | HT-1080 IDH1 knockdown viability, ATP luminescence, 48 h | Potency, µM (top dose mostly 46.1 µM), for inactives: top-dose activity, negative = toxicity, most hits filed as cytotoxic | 360,000 tested, 2% active | AID 686971;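 note: potency is the fitted concentration of half-maximal effect; 0% = DMSO wells and -100% = cell-free medium wells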
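Using the IDH1-knockdown HT-1080 line run in the same batch and compound series as the NT line, viability after 48 h at 37 °C was determined by CellTiter-Glo luminescence and expressed as % activity.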
HT1080NT lethal: kills 2HG-producing HT-1080-NT fibrosarcoma cells. HT-1080-NT fibrosarcoma viability, CellTiter-Glo ATP luminescence, 48 h. Potency, µM (top dose mostly 46.1 µM), without a hit: at the top dose activity, negative = less viability, hits mostly cytotoxic. 360,000 tested, 1.6% active;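 note: NT is the 2HG producing partner of a matched IDH1 knockdown line; potency is the fitted concentration of half-maximal effect; 0% = DMSO-treated cells and -100% = media-only wells without cells; nearly all actives have a fitted effect of over 55% in size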
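Read-out is CellTiter-Glo luminescence after 10 minutes at room temperature, following 48 hours' compound treatment of HT-1080-NT cells (750 cells/well, RPMI, 5% FBS, 37 degrees C).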
* = called active by the depositor. Unless noted, calls come from the whole dose curve; as a rule, active = well fitted curve in the direction sought with a large enough effect; inconclusive = small, poorly fitted or top-dose-only effect, or another doubt; inactive = no such curve, though single readings can be large; an effect the other way counts as inactive or inconclusive. Unless noted, % is set by controls: 0 for no effect and ±100 for the full control effect.

`CCC(C)NC(=O)c1ccccc1NC(=O)CN1C(=O)c2cccc3cccc1c23` (stereo not drawn) gave DT40 TDP1 no CPT 1% and TDP1 cell CPT -1%.
COC(=O)CCCOc1ccc(Cl)cc1Cl was read as DT40 TDP1 no CPT 4% and TDP1 cell CPT 14%.
Cc1cc(C)c(C)c(S(=O)(=O)N2CCN(C(=O)c3ccccc3OCc3c(C)noc3C)CC2)c1C was read as uPA surface inh -9%, DT40 TDP1 no CPT 18µM*, IL1B secr inh 12, TDP1 cell CPT inconclusive, HT1080 IDH1KD tx -28% and HT1080NT lethal -2%.
`O=C(CN1CCN(S(=O)(=O)c2ccccc2)CC1)Nc1ccnn1C1CCCC1` gave uPA surface inh 6%, DT40 TDP1 no CPT inconclusive, IL1B secr inh -6, TDP1 cell CPT -28%, HT1080 IDH1KD tx -1% and HT1080NT lethal -1%.
For CC(C)[C@H](CO)NC(=O)[C@H]1O[C@@H](n2ccc(=O)[nH]c2=O)[C@H](O)[C@@H]1O the results were DT40 TDP1 no CPT 1%, IL1B secr inh 24, TDP1 cell CPT -25%, HT1080 IDH1KD tx 18% and HT1080NT lethal 11%.
`COc1cc(C)ccc1OCCOCCOc1cc(C)c(C)cc1Br` gave uPA surface inh 5%, DT40 TDP1 no CPT inconclusive, IL1B secr inh -7, TDP1 cell CPT inconclusive, HT1080 IDH1KD tx -19% and HT1080NT lethal -14%.
For COc1cc(OC)cc(C2=Cc3ccccc3C(CC(=O)c3ccco3)N2c2ccc(-c3cncnc3)cc2)c1 (stereo not drawn) the results were DT40 TDP1 no CPT inconclusive, IL1B secr inh -7, TDP1 cell CPT 8.2µM*, HT1080 IDH1KD tx -2% and HT1080NT lethal -23%.
For O=C(Cc1cccs1)N=Nc1c(O)[nH]c2ccc(Br)cc12 the results were uPA surface inh -3%, DT40 TDP1 no CPT inconclusive, IL1B secr inh 24, TDP1 cell CPT 26µM*, HT1080 IDH1KD tx 12% and HT1080NT lethal 0%.
`O=C(O)CCc1c2ccc(=O)c(O)c-2oc2c(O)c(O)ccc12` gave DT40 TDP1 no CPT -12% and TDP1 cell CPT -17%.
For CCCN(CCC)S(=O)(=O)c1ccc2c(c1)N(CC(=O)NC(C)c1ccccc1)C(=O)CS2 (stereo not drawn) the results were DT40 TDP1 no CPT 23µM* and TDP1 cell CPT inconclusive.
CSc1nnc2n(-c3ccccc3)c(=O)c3c4c(sc3n12)CCC4 was read as uPA surface inh 0%, DT40 TDP1 no CPT -37%, IL1B secr inh -6, TDP1 cell CPT -12%, HT1080 IDH1KD tx -14% and HT1080NT lethal -8%.
COCC1CCN(Cc2cn[nH]c2-c2cc3ccccc3o2)C1 (stereo not drawn) was read as uPA surface inh 4%, DT40 TDP1 no CPT -25%, IL1B secr inh -3, TDP1 cell CPT -13%, HT1080 IDH1KD tx -2% and HT1080NT lethal -6%.
For O=C(c1ccc(COc2ccc(Cl)cc2)o1)N1CCN(Cc2ccc3c(c2)OCO3)CC1 the results were uPA surface inh 3%, DT40 TDP1 no CPT 11µM*, IL1B secr inh -76*, TDP1 cell CPT inconclusive, HT1080 IDH1KD tx -22% and HT1080NT lethal -27%.
For CCCCNC(=O)C1(C)CCN1C(=O)c1cc(-c2cccs2)oc1C (stereo not drawn) the results were DT40 TDP1 no CPT 3.7µM*, IL1B secr inh -104*, TDP1 cell CPT 1.6µM*, HT1080 IDH1KD tx 23µM* and HT1080NT lethal inconclusive.
Screening COc1cccc(CN2CC(C(=O)NCCc3ccc(C)s3)CCC2=O)c1 (stereo not drawn) returned uPA surface inh 26%, DT40 TDP1 no CPT 6%, IL1B secr inh -8, TDP1 cell CPT 4%, HT1080 IDH1KD tx 4% and HT1080NT lethal -6%.
COc1ccc(C2C(C(=O)Nc3ccccc3OC)=C(C)Nc3ncnn32)cc1 (stereo not drawn) was read as uPA surface inh 0%, DT40 TDP1 no CPT 1%, IL1B secr inh -20, TDP1 cell CPT 0%, HT1080 IDH1KD tx 2% and HT1080NT lethal 9%.
For NC(N)=Nc1nc2ccc(Cl)cc2c(=O)[nH]1 the results were uPA surface inh 0%, DT40 TDP1 no CPT 13µM*, IL1B secr inh 1, TDP1 cell CPT inconclusive, HT1080 IDH1KD tx -1% and HT1080NT lethal 17%.
O=C(NCc1ccccc1)C1CCN(S(=O)(=O)c2cc([N+](=O)[O-])ccc2Cl)CC1 was read as uPA surface inh 0%, DT40 TDP1 no CPT -31%, IL1B secr inh -4, TDP1 cell CPT inconclusive, HT1080 IDH1KD tx -12% and HT1080NT lethal -5%.
Cc1noc2ncnc(Sc3ccc(Br)cc3)c12 was read as DT40 TDP1 no CPT 9.2µM*, IL1B secr inh -101*, TDP1 cell CPT 2.6µM*, HT1080 IDH1KD tx inconclusive and HT1080NT lethal -7%.
COc1ccc(-n2c(C)cc(C(=O)COc3ccc(C)nc3[N+](=O)[O-])c2C)cc1 was read as uPA surface inh 10%, DT40 TDP1 no CPT 3.7µM*, IL1B secr inh 13, TDP1 cell CPT 5.2µM*, HT1080 IDH1KD tx 3% and HT1080NT lethal 8%.
`COc1ccc(-c2nc(CSc3nncn4c3cc3sccc34)c(C)o2)cc1OC` gave DT40 TDP1 no CPT 2.6µM* and TDP1 cell CPT 1.8µM*.
Screening CCC(=O)N1CCc2cc(S(=O)(=O)NCCC(=O)NCc3ccc(C)cc3)ccc21 returned DT40 TDP1 no CPT inconclusive and TDP1 cell CPT 21µM*.
O=C(c1ccccc1)c1ccc(N2CCOCC2)c(NC(=O)c2ccco2)c1 was read as uPA surface inh -4%, DT40 TDP1 no CPT 21µM*, IL1B secr inh -21, TDP1 cell CPT inconclusive, HT1080 IDH1KD tx -5% and HT1080NT lethal -3%.
CCOC(=O)c1ccc(NC(=O)c2nc[nH]c2C(=O)N[C@H](C)CO)cc1 was read as DT40 TDP1 no CPT -23%, IL1B secr inh 0, TDP1 cell CPT 2%, HT1080 IDH1KD tx -13% and HT1080NT lethal -1%.
